# Assay results reported in the supplement of paper PMC8728848.
# About 410 targets per protein were measured; listed, in parts, are those with the strongest signals and a random draw of the rest.
# B1: AidA (Burkholderia cenocepacia) (protein)
# chain: MSRVTDVLVSFDTETILKKYPNPSKNPAAPTLIDWRYVYMVTNQDNVISGQAGGELDLKAQVGDLIRWRETSLSLGFENQVVFYKFIGNVGNDLISTPTPRVAEASIPVPNTSKPEVPTCQKVANYYWSSECLKVGRVTYHFQFQIIDRNCQSQGCFSWDPFISIHN
# Key:
# Test in all cases: glycan array binding signal (z-score within array); higher = stronger binding
# Settings in all cases: glycan notation: IUPAC condensed, linker removed
# [1] = molecular target: Fuc(a1-2)Gal(b1-3)GalNAc(a1-3)[Fuc(a1-2)]Gal(b1-4)Glc
# Summary of the method: (§1)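 Glycan array binding is given as a within-array Z-score, which can be read as non-binding when negative. The arrays, 3228 of them, came from the Consortium for Functional Glycomics database and were retained only where the protein sequence was available. Z-scores were averaged across arrays of the same protein sequence at different concentrations or buffers and across linkers.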
# [2] = molecular target: Fuc(a1-2)Gal(b1-3)[Fuc(a1-4)]GlcNAc
# Summary of the method: as §1
# [3] = molecular target: Fuc(a1-2)[Gal(a1-3)]Gal(b1-3)GlcNAc(b1-2)Man(a1-3)[Fuc(a1-2)[Gal(a1-3)]Gal(b1-3)GlcNAc(b1-2)Man(a1-6)]Man(b1-4)GlcNAc(b1-4)[Fuc(a1-6)]GlcNAc
# Summary of the method: as §1
# [4] = molecular target: Fuc(a1-2)[Gal(a1-3)]Gal(b1-3)GlcNAc(b1-6)GalNAc
# Summary of the method: as §1
# [5] = molecular target: Fuc(a1-2)[Gal(a1-3)]Gal(b1-4)GlcNAc(b1-3)[Fuc(a1-2)[Gal(a1-3)]Gal(b1-4)GlcNAc(b1-6)]GalNAc
# Summary of the method: as §1
# [6] = molecular target: Fuc(a1-2)[Gal(a1-3)]Gal(b1-4)[Fuc(a1-3)]GlcNAc(b1-3)GalNAc
# Summary of the method: as §1
# [7] = molecular target: Fuc(a1-2)[GalNAc(a1-3)]Gal(b1-3)GlcNAc(b1-6)GalNAc
# Summary of the method: as §1
# [8] = molecular target: Fuc(a1-2)[GalNAc(a1-3)]Gal(b1-4)[Fuc(a1-3)]GlcNAc(b1-3)GalNAc
# Summary of the method: as §1
# Fuc(a1-3)GlcNAc = molecular target: Fuc(a1-3)GlcNAc
# Summary of the method: as §1
# [9] = molecular target: Fuc(a1-3)[Gal(b1-4)]GlcNAc(b1-2)Man
# Summary of the method: as §1
# [10] = molecular target: Fuc(a1-3)[Gal(b1-4)]GlcNAc(b1-3)Gal(b1-3)[Fuc(a1-4)]GlcNAc
# Summary of the method: as §1
# Fuc(a1-4)GlcNAc = molecular target: Fuc(a1-4)GlcNAc
# Summary of the method: as §1
# [11] = molecular target: Gal(a1-4)Gal(b1-3)GlcNAc(b1-2)Man(a1-3)[Gal(a1-4)Gal(b1-3)GlcNAc(b1-2)Man(a1-6)]Man(b1-4)GlcNAc(b1-4)GlcNAc
# Summary of the method: as §1
# [12] = molecular target: Gal(a1-4)Gal(b1-4)GlcNAc(b1-3)Gal(b1-4)Glc
# Summary of the method: as §1
# [13] = molecular target: Gal(b1-3)GalNAc(b1-4)[Neu5Ac(a2-3)]Gal(b1-4)Glc
# Summary of the method: as §1
# [14] = molecular target: Gal(b1-3)GlcNAc(b1-2)Man(a1-3)[Gal(b1-3)GlcNAc(b1-2)Man(a1-6)]Man(b1-4)GlcNAc(b1-4)[Fuc(a1-6)]GlcNAc
# Summary of the method: as §1
# [15] = molecular target: Gal(b1-3)[Fuc(a1-4)]GlcNAc(b1-2)Man
# Summary of the method: as §1
# [16] = molecular target: Gal(b1-4)GalNAc(b1-3)[Fuc(a1-2)]Gal(b1-4)GlcNAc
# Summary of the method: as §1
# [17] = molecular target: Gal(b1-4)GlcNAc(b1-2)[Gal(b1-4)GlcNAc(b1-6)]Man(a1-6)[GlcNAc(b1-4)][Gal(b1-4)GlcNAc(b1-2)[Gal(b1-4)GlcNAc(b1-4)]Man(a1-3)]Man(b1-4)GlcNAc(b1-4)[Fuc(a1-6)]GlcNAc
# Summary of the method: as §1
# [18] = molecular target: Gal(b1-4)GlcNAc(b1-3)Gal(b1-4)GlcNAc(b1-3)Gal(b1-4)GlcNAc(b1-2)Man(a1-3)[Gal(b1-4)GlcNAc(b1-3)Gal(b1-4)GlcNAc(b1-3)Gal(b1-4)GlcNAc(b1-2)Man(a1-6)]Man(b1-4)GlcNAc(b1-4)[Fuc(a1-6)]GlcNAc
# Summary of the method: as §1
# [19] = molecular target: Gal(b1-4)GlcNAc(b1-3)Gal(b1-4)GlcNAc(b1-3)Gal(b1-4)GlcNAc(b1-3)Gal(b1-4)GlcNAc(b1-2)Man(a1-3)[Gal(b1-4)GlcNAc(b1-3)Gal(b1-4)GlcNAc(b1-3)Gal(b1-4)GlcNAc(b1-3)Gal(b1-4)GlcNAc(b1-2)Man(a1-6)]Man(b1-4)GlcNAc(b1-4)[Fuc(a1-6)]GlcNAc
# Summary of the method: as §1
# [20] = molecular target: Gal(b1-4)GlcNAc(b1-6)GalNAc
# Summary of the method: as §1
# Gal3S(b1-3)GlcNAc = molecular target: Gal3S(b1-3)GlcNAc
# Summary of the method: as §1
# [21] = molecular target: Gal3S(b1-4)[Fuc(a1-3)]Glc6S
# Summary of the method: as §1
# GalNAc(a1-3)Gal = molecular target: GalNAc(a1-3)Gal
# Summary of the method: as §1
# GalNAc(b1-3)GlcNAc = molecular target: GalNAc(b1-3)GlcNAc
# Summary of the method: as §1
# GalNAc(b1-4)GlcNAc = molecular target: GalNAc(b1-4)GlcNAc
# Summary of the method: as §1
# GalNAc4S6S(b1-4)GlcNAc = molecular target: GalNAc4S6S(b1-4)GlcNAc
# Summary of the method: as §1
# [22] = molecular target: Glc(a1-6)Glc(a1-6)Glc(a1-6)Glc
# Summary of the method: as §1
# [23] = molecular target: GlcNAc(a1-4)Gal(b1-4)GlcNAc(b1-3)Gal(b1-4)GlcNAc
# Summary of the method: as §1
binder,measurement,setting,value
B1,glycan array binding signal (z-score),[1],-0.374
same,glycan array binding signal (z-score),[2],-0.268
same,glycan array binding signal (z-score),[3],1.35
same,glycan array binding signal (z-score),[4],0.594
same,glycan array binding signal (z-score),[5],0.451
same,glycan array binding signal (z-score),[6],-0.44
same,glycan array binding signal (z-score),[7],1.7
same,glycan array binding signal (z-score),[8],19.7
same,glycan array binding signal (z-score),Fuc(a1-3)GlcNAc,-0.017
same,glycan array binding signal (z-score),[9],0.556
same,glycan array binding signal (z-score),[10],-0.459
same,glycan array binding signal (z-score),Fuc(a1-4)GlcNAc,3.1
same,glycan array binding signal (z-score),[11],0.346
same,glycan array binding signal (z-score),[12],-0.277
same,glycan array binding signal (z-score),[13],0.172
same,glycan array binding signal (z-score),[14],-0.149
same,glycan array binding signal (z-score),[15],-0.108
same,glycan array binding signal (z-score),[16],-0.557
same,glycan array binding signal (z-score),[17],-0.272
same,glycan array binding signal (z-score),[18],1.44
same,glycan array binding signal (z-score),[19],0.416
same,glycan array binding signal (z-score),[20],-0.507
same,glycan array binding signal (z-score),Gal3S(b1-3)GlcNAc,2.41
same,glycan array binding signal (z-score),[21],2.38
same,glycan array binding signal (z-score),GalNAc(a1-3)Gal,0.384
same,glycan array binding signal (z-score),GalNAc(b1-3)GlcNAc,-0.115
same,glycan array binding signal (z-score),GalNAc(b1-4)GlcNAc,1.43
same,glycan array binding signal (z-score),GalNAc4S6S(b1-4)GlcNAc,-0.374
same,glycan array binding signal (z-score),[22],-0.597
same,glycan array binding signal (z-score),[23],0.177
